# Measurements published in PubChem BioAssay AID583 (Sanford-Burnham Center for Chemical Genomics, 2007).
# Values joined by “and” are separate entries in the source; they are usually repeats but may differ in a detail not shown here. Identical values can stand only once. Among all 140,000 compounds or so, about 80 (0.06%) were called active. The sample holds actives, similar compounds and a random draw of the others, so the mix is not that of the screen. Rule as the data show it: active = displacement above about 50%; inactive = the rest.
# Target: Heat shock 70 kDa protein 1A (Homo sapiens) (UniProt P0DMV8)
# Test: Hsp70 inhibitors, probe displacement, primary screen, biochemical, fluorescence polarization (AID 583);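 also: plate controls were vehicle for no effect and reference ligand for full effect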
# Settings: mP, at 20 µM, stronger effect = higher value
# Chain of Heat shock 70 kDa protein 1A (Homo sapiens) (P0DMV8 whole entry, looked up): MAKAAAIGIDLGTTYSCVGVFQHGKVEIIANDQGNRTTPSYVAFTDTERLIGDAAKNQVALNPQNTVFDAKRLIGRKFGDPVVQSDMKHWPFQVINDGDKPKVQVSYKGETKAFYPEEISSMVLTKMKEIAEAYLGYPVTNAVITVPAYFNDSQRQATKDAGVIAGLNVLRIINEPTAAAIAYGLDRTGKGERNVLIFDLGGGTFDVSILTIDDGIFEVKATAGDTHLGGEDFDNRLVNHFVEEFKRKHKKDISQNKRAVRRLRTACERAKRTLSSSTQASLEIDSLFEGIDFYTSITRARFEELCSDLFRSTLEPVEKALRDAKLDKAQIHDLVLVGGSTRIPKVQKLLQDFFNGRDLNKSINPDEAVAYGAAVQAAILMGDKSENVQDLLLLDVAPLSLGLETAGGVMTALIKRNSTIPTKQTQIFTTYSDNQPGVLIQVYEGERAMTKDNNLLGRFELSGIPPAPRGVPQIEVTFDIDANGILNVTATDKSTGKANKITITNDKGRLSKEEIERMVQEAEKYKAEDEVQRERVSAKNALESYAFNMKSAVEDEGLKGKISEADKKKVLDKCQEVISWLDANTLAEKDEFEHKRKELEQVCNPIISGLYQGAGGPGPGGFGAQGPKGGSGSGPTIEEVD
row,SMILES,displacement
1,COCCOC(=O)c1ccc(NC(=O)COc2ccc(C)c(C)c2)cc1,86.3% (active)
2,O=c1ccc(Oc2nc(N3CCOCC3)nc(N3CCOCC3)n2)nn1-c1ccccc1,6.5% (inactive)
3,O=C1NN(c2cccc(Cl)c2)C(=O)/C1=C\c1ccc(-c2cccc(C(=O)O)c2)o1,55.5% (active)
4,O=C(O)c1cccc(N2C(=O)c3ccc4c5c(ccc(c35)C2=O)CC4)c1,70% (active)
5,COc1cc(C(=O)NC2CC3CCCC(C2)N3CC(=O)Nc2ccccc2)cc(OC)c1OC (centres undefined),2% (inactive)
6,CCN(CC)S(=O)(=O)c1ccc2oc(Nc3ccc4c(c3)OCCO4)nc2c1,0.7% (inactive)
7,O=C(O)COc1ccc(N2C(=O)C=CC2=O)cc1,0.9% (inactive)
8,CC1=C(C(=O)Nc2ccccn2)C(c2cccnc2)n2nnnc2N1 (centres undefined),1.5% (inactive)
9,Oc1c(Cl)cc(Cl)cc1Sc1cc(Cl)cc(Cl)c1O,7.6% (inactive)
10,O=C(O)c1cccc(N2C(=O)CCC2=O)c1,3.8% (inactive)
11,CC1(C)C2CCC1(C)C(NC(=O)C1CC3c4ccccc4C1c1ccccc13)C2 (centres undefined),1.1% (inactive)
12,COc1ccc(/C=C/C(=O)Nc2nc(C)c(C)s2)cc1OC,-0.1% (inactive)
13,NC1=NC(=O)/C(=C/c2ccc(-c3ccc([N+](=O)[O-])cc3Br)o2)S1,44.5% (inactive)
14,O=C(Cn1nc(C(=O)O)c2ccccc2c1=O)NCC1CCCO1 (centres undefined),-0.7% (inactive)
15,N/C(=N\OC(=O)c1cccc(Br)c1)c1cccnc1,1.1% (inactive)
16,Cc1ccc(C)n1-c1ccc(Cl)cc1C(=O)O,104% (active)
17,CN(C)CCCNc1c2c(c(C#N)c3nc4ccccc4n13)CCC2,3.6% (inactive)
18,CCOc1cccc(=O)c2c(C)oc(C)c12,28% (inactive) and 19.3% (inactive)
19,Cc1ccc(NC(=O)c2ccccc2NC(=O)Cc2cccs2)cc1C,3.6% (inactive)
20,O=C1NC(=S)N/C1=C\c1ccc(-c2cc([N+](=O)[O-])ccc2Br)o1,51.2% (active)
21,CC(NC(=O)c1c(NC(=O)c2ccco2)sc2c1CCCCC2)c1ccccc1 (centres undefined),-6% (inactive)
22,Cc1nc(=O)c(-c2ccccc2)c(C)n1-c1ccccc1C(=O)O,6.5% (inactive)
23,CC1(C)OC(=O)C(=Cc2ccc(I)o2)C(=O)O1,97.3% (active)
24,Cc1cccc(C(NC(N)=O)c2ccccc2)c1 (centres undefined),0.4% (inactive)

row,SMILES,displacement
1,Cc1cc(C)n(Cc2ccc(C(=O)O)cc2)n1,-8.4% (inactive)
2,Cc1ccc([N+](=O)[O-])cc1-c1ccc(/C=C(\C#N)C(=O)NCc2ccco2)o1,75.7% (active)
3,O=C1c2ccccc2C(=O)N1/N=C/c1ccc(O)cc1O,-1.5% (inactive)
4,CCOc1ccc(-c2cc(OCC)c3c(C)oc(C)c3c(=[O+]CC)c2)cc1,-5.4% (inactive)
5,COc1ccc(NC(=O)Cn2nc(C)c3ccccc3c2=O)cc1,-1% (inactive)
6,Cc1ccc(C)n1-c1ccc(C(=O)O)c(Cl)c1,33.7% (inactive)
7,Cc1ccc(C)n1-c1ccc(CC(=O)O)cc1,23.3% (inactive)
8,COC(=O)COc1ccc(/C=C2\C(=O)NC(=S)N(c3ccc(F)cc3)C2=O)cc1OC,2.8% (inactive)
9,CCOC(=O)c1sc2ncc([N+](=O)[O-])c(NC)c2c1N,-5.6% (inactive)
10,O=C(NC1CC2CCCC(C1)N2C(=O)NC1CCCCC1)c1ccccc1 (centres undefined),0.4% (inactive)
11,COc1ccc(CC(=O)c2cc(OC)c(OC)cc2CC(=O)O)cc1OC,-0.7% (inactive)
12,Cc1nn(-c2ccc(F)cc2)c(C)c1NS(=O)(=O)c1ccc(Cl)cc1,1% (inactive)
13,Cc1ccccc1-n1c(O)c(C=C2C=CC=N2)c(=O)[nH]c1=S,44.3% (inactive)
14,Nc1cc(S(=O)(=O)O)cc2cccc(S(=O)(=O)O)c12,4.7% (inactive)
15,CC(=O)NS(=O)(=O)c1ccc(NC(=O)c2ccc([N+](=O)[O-])c(C)c2)cc1,61.3% (active)
16,O=S(=O)(Nc1ccc(F)cc1)c1ccc2c(c1)Cc1cc(S(=O)(=O)Nc3ccc(F)cc3)ccc1-2,-0.8% (inactive)
17,Cc1ccc(C)n1-c1ccc(Br)cc1C(=O)O,7.4% (inactive)
18,O=C(N/N=C/c1ccccc1OCc1ccccc1)c1ccccc1O,6% (inactive)
19,O=C1c2cccc3cccc(c23)C(=O)N1c1ccc2c(c1)OCO2,-2.6% (inactive)
20,CCOc1ccc(N2C(=O)/C(=C/c3ccc(N(CC)CC)o3)C(=O)NC2=S)cc1,-73.8% (inactive)
21,O=C1C(=O)N(CC2CCCO2)C(c2cccc([N+](=O)[O-])c2)/C1=C(/O)c1ccccc1 (centres undefined),-4.4% (inactive)
22,CC(=O)C1=C(C)NC(SCC(N)=O)=C(C#N)C1c1cccnc1 (centres undefined),-1.1% (inactive)
23,O=C1NC(=S)N/C1=C\c1ccc(-c2cccc([N+](=O)[O-])c2)o1,0.3% (inactive)
24,O=C(NCC(O)c1ccccc1)C(=O)NC1CC1 (centres undefined),-1.2% (inactive)

row,SMILES,displacement
1,Cc1c(NS(=O)(=O)c2cc(Cl)ccc2Cl)cccc1[N+](=O)[O-],-2.4% (inactive)
2,O=[N+]([O-])c1cc(NS(=O)(=O)Cc2ccccc2)ccc1F,3.6% (inactive)
3,CC1CCCCN1c1nnc(N)s1 (centres undefined),0.6% (inactive)
4,O=C(O)CCCCCN1C(=O)/C(=C/c2cccc(F)c2)SC1=S,-1.8% (inactive)
5,Cc1ccc(C(=O)O)cc1-n1c(C)ccc1C,67.8% (active)
6,O=C1c2oc3ccc(F)cc3c(=O)c2C(c2ccccc2)N1CC1CCCO1 (centres undefined),-3.1% (inactive)
7,Cc1ccc(-n2[nH]c(=O)c(/C=c3/c(C)c(C#N)c4nc5ccccc5n4c3=O)c2O)cc1C,83% (active)
8,COC(=O)c1ccc(/C=C2\SC(=S)N(C(Cc3ccccc3)C(=O)O)C2=O)cc1 (centres undefined),-0.2% (inactive)
9,CCCOc1c(Cl)cc(/C=C2/SC(=S)NC2=O)cc1OC,1.3% (inactive)
10,Cc1ccc(-c2ccccc2)n1-c1ccc(C(=O)O)cc1,-1.6% (inactive)
11,COc1cc(OC)cc(C(=O)N2CCN(C(=O)c3cccc(F)c3)CC2)c1,2.3% (inactive)
12,Cc1ccc(-c2ccccc2)n1-c1ccc(Cl)c(C(=O)O)c1,-4% (inactive)
13,O=C1C=CC2=C3Oc4c(ccc5cc(O)ccc45)C(c4ccccc4C(=O)O)C3C=CC2=C1 (centres undefined),60.9% (active)
14,COc1cc(C(=O)O)c(-n2c(C)ccc2C)cc1OC,6.6% (inactive)
15,Cc1ccc(C)n1-c1cc(C(=O)O)cc(C(=O)O)c1,8.5% (inactive)
16,Cc1c(Cl)ccc2c1NC(C(=O)O)C1CC=CC21 (centres undefined),95.7% (active)
17,O=C1NC(=O)N(c2ccc(Br)cc2)C(=O)/C1=C/c1ccco1,54% (active)
18,CCCn1c(=N)n(CC(=O)C(C)(C)C)c2ccccc21,7.1% (inactive)
19,CC(=O)C(C(C)=O)c1c(Cl)c(O)c(O)c2c(C(=O)c3ccccc3)coc12,1% (inactive)
20,CC(=O)NS(=O)(=O)c1ccc(NC(=O)c2ccccc2F)cc1,6% (inactive)
21,CCOC(=O)c1c(NC(=O)c2cccnc2)sc2c1CCC2,-2% (inactive)
22,CC(=O)c1ccc(-n2c(C)ccc2C)cc1,6.4% (inactive)
23,CCOc1ccc(N2C(=O)/C(=C/c3ccc(OCc4cccc(C(=O)O)c4)cc3)C(=O)NC2=S)cc1,5.7% (inactive)
24,Cc1c(C(=O)O)cccc1-n1c(C)ccc1C,51.1% (active)

row,SMILES,displacement
1,COCCOC(=O)c1ccc(NC(=O)COc2ccc(C)cc2)cc1,3.9% (inactive)
2,CC1=NN(c2cccc(C(=O)O)c2)C(=O)/C1=C\c1ccco1,6.9% (inactive)
3,Cc1c(C(=O)O)cccc1-n1c(=O)c2cc3c(=O)n(-c4cccc(C(=O)O)c4C)c(=O)c3cc2c1=O,-1.1% (inactive)
4,O=C(O)CCCN1C(=O)/C(=C/c2cccc(Br)c2)SC1=S,6.7% (inactive)
5,O=c1nc(/C=C/c2cc([N+](=O)[O-])ccc2Cl)cc(C(F)(F)F)[nH]1,3.5% (inactive)
6,Cc1oc(-c2ccc(Cl)cc2)nc1CN1CCCC(C(=O)NCc2ccco2)C1 (centres undefined),0.5% (inactive)
7,Nc1nc(CSc2nc3ccccc3[nH]2)cs1,-1.6% (inactive)
8,Cc1ccc(-c2ccccc2)n1-c1ccccc1C(=O)O,5.6% (inactive)
9,CC(C)(C)NC(=O)CN1CCC(O)(c2ccc3c(c2)OCO3)CC1,5.2% (inactive)
10,CC(=O)Nc1ccc(N2C(=O)c3cc4ccccc4cc3C2=O)cc1,5.1% (inactive)
11,Cc1ccc(N2C(=O)NC(=O)/C(=C\c3ccc(I)o3)C2=O)cc1,6.1% (inactive)
12,O=C(CNC(=O)c1ccc(Cl)cc1Cl)c1ccccc1,1.6% (inactive)
13,O=C(CN(Cc1ccco1)C(=O)CNS(=O)(=O)c1ccccc1)NC1CCCCC1,5.9% (inactive)
14,CC(NS(C)(=O)=O)C(c1cccs1)N1CCN(Cc2ccccc2)CC1 (centres undefined),3.1% (inactive)
15,O=C(O)C1Nc2c(O)cccc2C2C=CCC12 (centres undefined),16.1% (inactive)
16,Cc1cc(Cl)c2cc(C(=O)O)ccc2n1,2.8% (inactive)
17,O=C1C2CC=C(c3ccccc3)CC2C(=O)N1c1ccc(Br)cc1 (centres undefined),60.4% (active)
18,COc1ccccc1N1C(=O)C(=Cc2cccn2C)C(=O)NC1=S,69.9% (active)
19,COc1ccc(Cn2c3nc4ccccc4nc3c3c(=O)n(Cc4ccco4)cnc32)cc1,-6% (inactive)
20,NC1=NC(=O)/C(=C/c2ccc(-c3cc([N+](=O)[O-])ccc3Cl)o2)S1,75.9% (active)
21,CC(C)(C)c1ccc(OCC(=O)O)cc1,4.2% (inactive)
22,O=C(O)c1ccc(CN2CCOCC2)cc1,0% (inactive)
